Rab9 prom act = qHTS Assay for Rab9 Promoter Activators; Huh7 Rab9 promoter-luciferase reporter, luminescence, 24 h; Potency, µM (series often up to 9.22 µM), inactives show at the highest dose activation, negative = inhibition, usual class: activators; actives 2.8% (n = 320,000); AID 485297, 2010; also: % of control where 0% means no effect; nearly all actives have a fitted effect of over 60% in size
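Huh7 reporter line, Rab9 promoter upstream of luciferase. Compound exposure 24 h at 37 °C in reduced-serum medium with 10% FBS. Read-out: luminescence.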
FLuc counter = qHTS profiling assay for firefly luciferase inhibitor/activator using purifed enzyme and Km concentrations of substrates (counterscreen for miR-21 project) | purified FLuc, Km substrates, luminescence inhibition | Luciferin 4-monooxygenase (Photinus pyralis), P08659 | Potency, µM (doses to about 57.5 µM), for inactives: top-dose activity change, negative = inhibition, actives largely listed as inhibitors | actives 6.9% (n = 360,000);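 also: plate controls were vehicle for no effect and reference inhibitor for full effect; nearly all actives have a fitted effect of over 55% in size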
Target sequence (P08659 whole entry, looked up): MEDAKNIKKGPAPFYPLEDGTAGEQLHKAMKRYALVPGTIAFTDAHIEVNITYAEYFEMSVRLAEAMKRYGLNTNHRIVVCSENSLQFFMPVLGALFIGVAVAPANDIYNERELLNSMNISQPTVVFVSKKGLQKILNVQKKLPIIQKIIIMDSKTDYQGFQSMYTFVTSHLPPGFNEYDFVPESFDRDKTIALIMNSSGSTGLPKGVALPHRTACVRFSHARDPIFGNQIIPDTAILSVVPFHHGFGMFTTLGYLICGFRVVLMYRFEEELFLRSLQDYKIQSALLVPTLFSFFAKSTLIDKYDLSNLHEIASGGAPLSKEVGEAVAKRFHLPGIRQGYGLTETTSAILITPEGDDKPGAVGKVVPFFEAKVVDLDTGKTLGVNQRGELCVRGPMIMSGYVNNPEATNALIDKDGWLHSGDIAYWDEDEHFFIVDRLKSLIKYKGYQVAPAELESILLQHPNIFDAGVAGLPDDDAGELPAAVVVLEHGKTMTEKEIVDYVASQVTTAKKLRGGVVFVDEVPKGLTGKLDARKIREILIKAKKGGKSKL
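Purified P. pyralis luciferase (10nM final) with 10uM D-luciferin and 10uM ATP (Km levels) in 50mM Tris acetate pH 7.5, 10mM Mg acetate, 0.01% Tween-20, 0.05% BSA; qHTS 6-point titration, ~60 µM downward; luminescence read.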
ELG1 repair inh = qHTS screen for small molecules that inhibit ELG1-dependent DNA repair in human embryonic kidney (HEK293T) cells expressing luciferase-tagged ELG1 | HEK293T ELG1-luciferase reporter, luminescence, 16 h; DNA damage induced by 5-fluorouridine | Potency, µM (titrated, usually from 46.1 µM), for the others: top-dose activity change, negative = inhibition, hits mostly inhibitors | actives 2.3% (n = 330,000) | AID 504467, 2011; also: % is scaled to controls: 0 for no effect and ±100 for the full control effect; nearly all actives have a fitted effect of over 55% in size
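Cells (2,000 per well) received 5-fluorouridine plus test compound or DMSO and were incubated 16 hr at 37 °C, 5% CO2. Luciferase activity was read by luminescence 30 min after ONE-Glo addition; signal suppression marked inhibition of damage-induced ELG1 function.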
ELG1 genotox = qHTS screen for small molecules that induce genotoxicity in human embryonic kidney (HEK293T) cells expressing luciferase-tagged ELG1; HEK293T ELG1-luciferase reporter, luminescence, 16 h; Potency, µM (doses to about 46 µM), without a hit: at the highest dose activity change, positive = activation, hits mostly activators; actives 1.3% (n = 330,000); AID 504466, 2011; also: % of control where 0% means no effect; nearly all actives have a fitted effect of over 60% in size
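ELG1-luciferase HEK293T cells, 2,000/well; compound pinned in; 16 hr, 37 °C, 5% CO2; ONE-Glo, 30 min RT; luminescence on CCD imager.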
SMN2 splice up = qHTS Assay for Enhancers of SMN2 Splice Variant Expression. actives 2.8% (n = 210,000). HEK293 SMN2-luciferase splicing reporter, luminescence, 30-36 h. Potency, µM (highest dose often 46.1 µM), for the others: at the top dose activity change, positive = activation, actives largely listed as activators; also: % of control where 0% means no effect; nearly all actives have a fitted effect of over 55% in size
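HEK293 cells carry an SMN2 minigene-luciferase reporter in which exon 7 inclusion puts luciferase in frame. Cells were seeded at 2000 cells/well, attached for 10-12 hours, then exposed to compounds for 30-36 hours at 37C before ONE-Glo luminescence.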
NPC1 prom act = qHTS Assay for NPC1 Promoter Activators | Huh7 NPC1 promoter luciferase reporter, 24 h | Potency, µM (top dose mostly 9.22 µM), inactives show at the top dose activation, most hits filed as activators | actives 2.4% (n = 320,000) | AID 485313, 2010; also: % of control where 0% means no effect; nearly all actives have a fitted effect of over 60% in size
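Stable NPC1-promoter luciferase Huh7 line; cpd (DMSO) 24 h, 37 °C, 5% CO2; Amplite luciferase reagent 10 min RT; luminescence readout. qHTS format.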
Active calls of the source: *; ? = inconclusive; . = no result given; [ ] = another dose, or the depositor's remark. Hits are enriched below; roughly 9.2% of the tested compounds scored in any of these assays. Calls follow the shape of the dose curve; as a rule, active = well fitted curve in the direction sought with a large enough effect; inconclusive = small, poorly fitted or top-dose-only effect, or another doubt; inactive = no such curve, though single readings can be large; an effect the other way counts as inactive or inconclusive. Potency is read from the fitted curve at half-maximal effect.

SMILES	Rab9 prom act	FLuc counter	ELG1 repair inh	ELG1 genotox	SMN2 splice up	NPC1 prom act
COc1ccc(-n2cnnc2SCC(=O)c2cc(C)n(Cc3cccs3)c2C)cc1	-1.4%	?	-7.0%	-3.6%	6.0%	0.7%
COc1cc(NC(=O)CN2CCCN(S(=O)(=O)c3ccc(F)cc3)CC2)cc(OC)c1	.	3.6%	.	.	-14.8%	.
Cc1ccc(OCC(=O)NC(=S)Nc2ccc(S(=O)(=O)Nc3cc(C)on3)cc2)c(Br)c1	-4.7%	1.51µM*	15.6%	3.9%	.	0.1%
CCN(CC)S(=O)(=O)c1ccc(C(=O)Nn2cnnc2)cc1	0.6%[1.84 µM]	1.7%	-2.1%	-0.1%	.	-12.5%
COc1cccc(C(=O)Nc2sc(C(C)C)cc2C(N)=O)c1OC	-1.5%	21.3µM*	?	-3.6%	.	-2.5%
Nc1ccc(-c2nc3cc([N+](=O)[O-])ccc3o2)cc1	1.12µM*	2.13µM*	?	14.5%	.	1.41µM*
O=C(CSc1nnc2n(C3CCCC3)c(=O)c3ccccc3n12)N1CCCCCC1	1.2%	-2.0%	?	-17.8%	?	-2.7%
COc1ccc(C2(C(=O)c3ccccc3)C(=O)c3ccccc3C2=O)cc1	?	4.78µM*	?	?	.	2µM*
COc1ccc(/C=N/NC(=O)c2cccc(C(=O)N/N=C/c3ccc(OC)c(OC)c3)n2)cc1OC	-1.5%	1.7%	?	-4.2%	.	1.9%
O=C(O)c1cn(-c2ccccc2)nc1-c1ccc(F)cc1	0.6%	?	0.6%	-0.2%[9.26 µM]	.	-2.3%
O=S(=O)(c1cccc(-c2nc3ccccc3s2)c1)N1CCOCC1	0.1%	?	-1.4%	2.3%	-17.6%	5.5%
O=C(Cn1c(=O)n(CCCS(=O)(=O)C2CCCCC2)c(=O)c2ccccc21)Nc1ccccc1F	.	-0.1%	.	.	-12.4%	.
CCOc1ccccc1CNC(=O)Cn1nc(C)c2c(C)n(-c3ccc(C)cc3)nc2c1=O	-31.8%	-10.0%	2.91µM*	-6.0%[9.26 µM]	.	-32.4%
Cc1c(N=C2C=C(Br)C(=O)C(Br)=C2)c(=O)n(-c2ccccc2)n1C	22.8%	15.1µM*	?	0.7%	-3.1%	2.2%
CC(C)=CC(=O)Nc1nnc(-c2ccccc2)s1	1.41µM*	?	?	2.91µM*	11.2µM*	2.24µM*
CCOC(=O)c1noc2nc(C)n(CC(=O)Nc3ccc(OC)c(Cl)c3)c(=O)c12	.	1.7%	.	.	.	.
Nc1cccc2c1C(=O)N(C(=O)/C=C/c1cccc(F)c1)C2=O	-4.5%	21.3µM*	0.0%	-0.3%	15.2%	-8.3%
CCN(CC(=O)Nc1cccc(S(=O)(=O)N(C)c2ccccc2)c1)Cc1cccs1	2.1%	5.4%	?	-11.9%	.	-3.2%
CCOc1ccc2nc(N3CCC(C(=O)N4CCN(c5ncccn5)CC4)CC3)sc2c1	17.4%	12µM*	6.5%	-0.5%	.	?
CCc1cc(C(=O)Nc2nc(-c3ccccn3)cs2)sc1C	23.6%	12µM*	14.6%	5.4%	.	23.8%
N#C/C(=N\Nc1ccc(S(=O)(=O)N2CCc3ccccc32)cc1)C(N)=S	-11.9%	?	6.51µM*	-18.3%	-40.7%	-2.1%
Cc1cc(CNC(=O)Cn2nc(C)c([N+](=O)[O-])c2C)c2ccccc2n1	-2.3%	-1.9%	4.0%	1.5%	-0.7%	-2.9%
COc1cc(NC(=O)CSc2ccc(-c3sc(-c4ccccc4)nc3C)nn2)cc(OC)c1	.	2.2%	.	.	.	.
COc1ccc(S(=O)(=O)N2CCCCC2)cc1NC(=O)CCCNC(=O)c1ccc(Cl)cc1	1.6%	5.2%	-11.8%	0.7%	.	-3.5%
CCOC(=O)C1=NNC2C(=O)N(Cc3ccccc3)C(=O)C12 (configuration not stated)	-0.6%	-1.5%	5.0%	-2.4%	.	0.6%
SMILES	Rab9 prom act	FLuc counter	ELG1 repair inh	ELG1 genotox	SMN2 splice up	NPC1 prom act
Cc1ccc(CNC(=S)Nc2cc(C)ccc2OC(F)F)cc1	-1.4%	-6.4%	-1.9%	0.6%	-1.6%	-3.6%
COCCNC(=O)/C(C#N)=C/c1cc(C)n(C2CCCCC2)c1C	0.794µM*	3.01µM*	?	1.3%	6.31µM*	1.78µM*
COc1ccc(C(=O)CC(Nc2ccc([N+](=O)[O-])cc2)c2ccc(Cl)cc2)cc1 (configuration not stated)	-4.0%	?	16.4µM*	-28.7%	6.2%	0.6%
COc1cc(NC(=O)NCCn2nnc3cc(S(=O)(=O)N(C)C)ccc32)cc(OC)c1OC	.	4.7%	.	.	.	.
C=CCn1c(C)cc(C(=O)COC(=O)COc2ccccc2C#N)c1C	8.7%	1.69µM*	?	8.3%	.	-2.0%
COc1cccc(CNC(=O)Cn2nc(C)c3c(C)n(-c4ccc(C)cc4)nc3c2=O)c1OC	-5.3%	-1.5%	-11.2%	-5.5%	.	-4.9%
Cc1ccc(C(=O)OCc2nnc(-c3ccc(Br)cc3)o2)cc1	-0.6%	?	-20.1%	1.2%	-5.1%	0.6%
CCOC(=O)c1sc(NC(=O)c2ccc(S(=O)(=O)N3CCCCC3)cc2)nc1-c1ccccc1	-3.1%	3.1%	20.6µM*	-8.5%	-60.6%	-1.0%
O=C(c1cccc(F)c1)N1CCC2(CC1)CCN(c1ncccn1)CC2	.	.	.	.	-39.2%	.
CC(C)OC(=O)Nc1ccc(-c2ccc(NC(=O)OC(C)C)cc2Cl)c(Cl)c1	2.9%	2.2%	12.3%	2.0%	.	-2.1%
Cc1ccc(S(=O)(=O)NCC(=O)OCC(=O)c2cc(C)n(-c3ccccc3)c2C)cc1	0.2%	15.1µM*	?	2.9%	?	-1.2%
COC(=O)Cc1c(C)c2ccc(OC(=O)c3ccccc3)cc2oc1=O	-0.1%	15.1µM*	14.9%	0.2%	15.3%	-3.0%
O=C(/C=C/c1ccc2c(c1)OCO2)c1ccccn1	3.55µM*	0.338µM*	?	?	.	2.24µM*
Cc1ccccc1NCc1nc2ccccc2n1CCOc1ccccc1	.	9.53µM*	.	.	17.8µM*	.
CC(O)CNC12CC3CC(CC(C3)C1)C2 (configuration not stated)	-0.7%	-2.2%	-0.4%	-7.7%	4.7%	-2.3%
O=C(NCC1CC1)c1ccccc1Cl	0.7%	-0.7%	-1.3%	-0.8%	.	-2.3%
COc1ccc(C2=NOC(Cn3nc(-c4ccccc4)cc3C(=O)NCc3ccco3)C2)cc1 (configuration not stated)	.	.	-29.3%	-3.8%	.	.
NC(=O)c1c(NC(=O)c2ccc(F)cc2Cl)sc2c1CCC2	?	13.5µM*	?	-1.8%	.	?
CC(C)CC(COCc1cccc(Cl)c1)N1CCN(C(=O)c2cccc(C(F)(F)F)c2)CCC1=O (configuration not stated)	-4.4%	3.2%	-11.9%	-1.8%	-35.9%	1.6%
Clc1ccc(-c2csc3ncnc(NCCN4CCOCC4)c23)cc1	2.8%	0.2%	18.4µM*	-22.2%	-15.7%	-6.0%
